Assay results taken from PubChem BioAssay AID1259319 (Sanford-Burnham Center for Chemical Genomics, 2017).
Hit rate of the full screen: of about 3,000 compounds, about 1,800 (60%) were called active. The set was probably picked from earlier hits. A selection follows. A number with no mark means an inactive call.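 The calls were made as follows: active = activation at or above a set limit, or at least 3 SD above the negative control mean; inactive = the rest.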

These compounds were tested against Nuclear receptor subfamily 1 group D member 1 (Homo sapiens) (UniProt P20393) (assay: modulators of Rev-erb alpha DNA binding, confirmation, biochemical, FITC-DNA, fluorescence polarization, single point (AID 1259319;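 also: 0% = 35 nM protein with DMSO and 100% = 750 nM protein high control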)). Conditions: 90 min, at 25 µM, stronger effect = higher value.
Chain of Nuclear receptor subfamily 1 group D member 1 (Homo sapiens) (P20393 whole entry, looked up): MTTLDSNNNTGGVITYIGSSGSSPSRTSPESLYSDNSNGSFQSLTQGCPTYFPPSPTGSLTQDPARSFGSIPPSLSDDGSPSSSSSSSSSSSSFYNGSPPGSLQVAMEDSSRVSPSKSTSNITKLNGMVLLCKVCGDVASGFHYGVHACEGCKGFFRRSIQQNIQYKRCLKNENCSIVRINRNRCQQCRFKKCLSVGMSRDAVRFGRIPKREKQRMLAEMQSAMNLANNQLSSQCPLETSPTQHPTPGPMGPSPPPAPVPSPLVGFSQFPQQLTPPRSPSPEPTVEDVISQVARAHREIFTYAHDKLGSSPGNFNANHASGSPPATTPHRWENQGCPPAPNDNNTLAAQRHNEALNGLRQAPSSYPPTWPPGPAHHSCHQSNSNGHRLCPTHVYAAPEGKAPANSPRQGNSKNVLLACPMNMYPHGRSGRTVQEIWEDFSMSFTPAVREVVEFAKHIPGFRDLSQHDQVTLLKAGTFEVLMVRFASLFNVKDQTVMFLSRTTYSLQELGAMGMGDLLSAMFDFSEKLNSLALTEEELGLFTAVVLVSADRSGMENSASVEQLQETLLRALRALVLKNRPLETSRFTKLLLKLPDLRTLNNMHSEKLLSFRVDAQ

Compound	activation
COc1ccc(CNC(=O)c2nnn(CC(=O)Nc3cc(C)cc(C)c3)c2N)cc1	21.9% (active)
Cc1ccc(NS(=O)(=O)c2cc3c(cc2Br)NC(=O)CO3)cc1C	5.15%
CCCCCCSc1ccc(-c2nc3ccc(Cl)cn3c2NCc2ccccc2)cc1	12.7%
COC(=O)c1sc(NC(=O)c2ccc(OC)cc2OC)nc1C	24.1% (active)
COc1ccc(Cc2nnc(NC(=O)c3ccc(OC)cc3OC)s2)cc1	9.03%
N#Cc1c(-c2ccc(F)cc2)cc(C2CC2)nc1SCC(=O)c1cccs1	65.1% (active)
COc1ccc(-c2csc(NC(=O)c3ccc(N4C(=O)CCC4=O)cc3)n2)cc1OC	16.5%
CCc1ccc2c(c1)cc(CN(C(=S)Nc1ccccc1Cl)C1CC1)c1nnnn12	2.01%
CCOc1ccc(NC(=O)CSc2ncnc3c2sc2ccccc23)cc1	107% (active)
CCOc1cccc(NC(=O)Cn2nc(-c3ccc4c(c3)OCCO4)ccc2=O)c1	15.3%
CCCNC(=O)Nc1ccc2c(c1)C(=O)N(C)[C@H]1CC[C@H](CC(=O)NCC3CCCCC3)O[C@@H]1CO2	63.1% (active)
COc1nc(-c2ccc(Cl)cc2)ccc1-c1noc(-c2cccs2)n1	46.9% (active)
CCOc1nc(-c2ccc(OC)cc2)ccc1-c1noc(-c2cc(OC)c(OC)c(OC)c2)n1	22.3% (active)
CS(=O)(=O)c1ccc2nc(NC(=O)c3ccc(N4CCCC4=O)cc3)sc2c1	18.3% (active)
Cc1ccc(-n2nc3cc(C)c(NC(=O)c4cccnc4)cc3n2)cc1	0.139%
CCOC(=O)c1sc(=NC(=O)c2ccc(Br)cc2)n(C)c1C	26.1% (active)
Cc1ccc(S(=O)(=O)c2nnn3c2nc(N2CCN(c4ccccn4)CC2)c2ccccc23)cc1	65.4% (active)
CCOc1ccc2cc(C#N)c(SCC(=O)OC)nc2c1	90.1% (active)
Cc1cc(C)c(/C=C2\C(=O)Nc3ccccc32)[nH]1	32.5% (active)
CC(C)OCCCNC(=O)CN1C(=O)/C(=C/c2ccccc2F)Oc2ccccc21	-0.363%
CC1(C)Cc2nc3sc4c(SCC(=O)NC(c5ccccc5)c5ccccc5)ncnc4c3cc2CO1	138% (active)
Fc1c(F)c(C(F)(F)F)c(F)c(F)c1N1CCN(c2ccc3nnc(C(F)(F)F)n3n2)CC1	40% (active)
CCCCCn1nnnc1C1c2ccccc2C(=O)N1Cc1ccco1 (stereo unspecified)	-8.88%

Compound	activation
COc1ccc(C)cc1Nc1nc(C)nc2c1oc1ccccc12	28.2% (active)
CCCCNC(=O)CSc1nc2n[nH]c(C)c2c(=N)n1-c1cccc(Cl)c1C	26.6% (active)
COc1cccc(-n2c(SCC(=O)c3c[nH]c4ccccc34)nc3ccccc3c2=O)c1	30.8% (active)
O=C1Cc2ccccc2Sc2ccc(Cl)cc21	23.2% (active)
Cc1cc(C(C)(C)C)n2nc(C)c(-c3ccccc3)c2n1	4.3%
CCOc1ccc(-c2nnc3ccc(SC)nn23)cc1	26% (active)
Oc1ccc2ccc3cccc[n+]3c2c1	41.7% (active)
COc1ccc(CCNc2nc3ccc(C)cc3n3cnnc23)cc1OC	2.71%
CCOc1cc(-c2cc(-c3ccc(OC)cc3)nc(N)c2C#N)ccc1O	13.9%
COc1ccccc1CC1(C)C(=O)Nc2ccc(OC(F)(F)F)cc21 (stereo unspecified)	60.9% (active)
COC(=O)c1c(NC(C)=O)sc(C(=O)Nc2ccccc2OC)c1C	9.45%
N#Cc1ccccc1Sc1ccccc1C(=O)OCC(=O)NC1CCCCC1	35.9% (active)
CCOc1cccc(C(=O)Nc2nnc(-c3cccs3)s2)c1	-1.11%
CN1/C(=c2/s/c(=C3/C(=O)N(c4ccccc4)NC3=Nc3ccccc3)n(C)c2=O)C(C)(C)c2ccccc21	29.8% (active)
Cc1cc(Br)cn2c(Cc3ccccc3C(F)(F)F)c(-c3ccc(Cl)cc3)nc12	7.64%
CN1C(=O)c2cccc3c(N)ccc(c23)C1=O	225% (active)
C=C(C)C1CC=C(C)/C(=N\NC(=O)CNc2ccccc2OC)C1 (stereo unspecified)	6.76%
Cc1cccc(Nc2nc3c(S(=O)(=O)c4ccccc4)nnn3c3ccccc23)c1C	15.8%
O=c1cc(N2CCCCC2)c(-c2ccccc2)nn1Cc1cccc(F)c1	8.56%
COc1ccc(-n2nc3c(N4CCC(C(=O)NCc5ccccc5)CC4)nnc(C)c3c2C)cc1	32.9% (active)
Cc1cc(Br)ccc1NC(=O)c1sc2ncn(CC(=O)N3CCN(c4ccccn4)CC3)c(=O)c2c1C	37.6% (active)
O=C(CCn1c(=S)[nH]c2cc3c(cc2c1=O)OCO3)NCc1ccc(Cl)cc1	9.29%
Cc1nc2nc(SCC(=O)c3ccccc3)[nH]c2cc1Br	45% (active)

Compound	activation
CC(=O)c1cc(C#N)c(SCC(=O)Nc2nccs2)nc1C	29% (active)
COc1ccc(-c2nnc3ccc(SCc4ccccc4)nn23)cc1	14.9% (active)
COc1ccc(-c2c(C)cc3oc(=O)cc(-c4ccccc4)c3c2C)cc1C=O	8.9%
O=C(COC(=O)c1ccccc1SCC(=O)NC1CCCCC1)NC1CCCCC1	86.9% (active)
Cc1cc(NC(=O)CSc2nc(C(C)C)nc3sc4c(c23)CCC(C)C4)no1 (stereo unspecified)	30.8% (active)
CC(=O)c1ccc(S(=O)(=O)N2CCN(c3nc4c(C)c(C)ccc4cc3C#N)CC2)cc1	181% (active)
Cc1cccc(N(CC(=O)Nc2ccc(-c3nc4ccc(C)cc4s3)cc2)S(C)(=O)=O)c1	22.1% (active)
COc1ccc(-c2csc3ncnc(N4CCN(S(=O)(=O)c5ccccc5C#N)CC4)c23)cc1	14.6%
COc1ccc2sc(-c3ccc(S(C)(=O)=O)cc3)c(-c3ccc(C(N)=O)cc3)c2c1	5.94%
COc1ccc(CCNC(=O)CSc2nc(-c3ccc(OC)c(OC)c3)ccc2C#N)cc1	37% (active)
Cc1cc2cc3c(cc2nc1SCC(=O)Nc1c(C)cccc1C)CCC3	16.2%
CCCc1nc(SCC(=O)Nc2ccc(S(=O)(=O)N(C)C)cc2)c2ccccc2n1	18.2% (active)
Cc1cc(N/C=C\C(=O)c2ccc(Cl)c(Cl)c2)no1	4.17%
CCN1/C(=C\c2ccc3ccccc3[n+]2CC)Sc2cc(C)ccc21	67.5% (active)
CCn1c(SCC(=O)Nc2cccc(F)c2)nnc1-c1cc2cc(Br)ccc2o1	26.2% (active)
CCC(C(=O)NC1CCCC1)N(C(=O)c1snc(C(N)=O)c1N)c1ccc2c(c1)OCCO2 (stereo unspecified)	20.2% (active)
O=C(Nc1nnc(-c2ccccc2F)s1)c1ccccc1F	25.2% (active)
Cn1c(=NC(=O)c2ccc3c(c2)OCCO3)sc2cc(S(C)(=O)=O)ccc21	12.7%
c1ccc(CSc2ncnc3c2sc2nc(N4CCOCC4)c4c(c23)CCCC4)cc1	93.6% (active)
Cc1ccc(C(=O)Nc2nnc(-c3cccs3)s2)cc1C	-3.7%
CCOC(=O)c1ccc(NC(=S)N2CCN(c3ccccn3)CC2)cc1	12.8%
CCOC(=O)c1sc(NC(=O)CCN2CCOCC2)c(C(=O)OCC)c1C	5.98%
COC(=O)Cn1c(=NC(=O)c2cc(OC)c(OC)c(OC)c2)sc2cc(OC)ccc21	14.3%

Compound	activation
COc1ccc(-n2ncc3c(N4CCc5ccccc54)ncnc32)cc1	40.6% (active)
COCCCNc1nc2c(-c3cccc(C)c3)nnn2c2ccc(Cl)cc12	28.8% (active)
CC1(C)CC2CC(C)(CN2c2ncnc3ccc(Br)cc23)C1 (stereo unspecified)	14%
Cc1nc(N2CCN(c3ccccn3)CC2)c2c(C)c(C(=O)Nc3ccc(F)c(Cl)c3)sc2n1	17.3%
COC(=O)c1cccc(Cn2ccc3ccc(-c4ccc5ccn(C(=O)C6CCCCC6)c5c4)cc32)c1	43.5% (active)
CSc1ccc(-c2c(C#N)c(N)nc3c2c(C)nn3-c2ccccc2)cc1	7.01%
C=CCn1c(=NC(=O)c2ccc(S(=O)(=O)N3CCCC3)cc2)sc2cc(NC(C)=O)ccc21	34.3% (active)
CCN(CC)c1ccc2cc(C(N)=O)/c(=N\NC(=O)c3ccncc3)oc2c1	25.4% (active)
Cc1c(-c2ccccc2)nc(N)c(C#N)c1-c1cccs1	16.4%
CN(C)c1ccc(/C=C2\NC(=S)N(Cc3ccccc3)C2=O)cc1	37.3% (active)
COc1ccc(C(=O)Nc2cccc(NC(=O)c3ccc(OC)cc3OC)n2)c(OC)c1	4.36%
CCN1C(=O)/C(=C\N2CCN(c3cccc(Cl)c3)CC2)SC1=S	204% (active)
CCc1ccccc1NC(=O)c1cc(-c2ccc3c(c2)OCO3)on1	10.4%
O=C(CCn1c(SCC(=O)c2ccccc2)nc2ccccc2c1=O)NCc1ccc(F)cc1	36.3% (active)
Cc1nc2cc(NC(=O)CSc3nc4c(C)cccc4cc3C#N)ccc2s1	85.3% (active)
COc1ccc(CC(=O)Nc2ccc(-c3nnc(-c4ccc(C)cc4)o3)cc2)cc1	-0.593%
COC(=O)c1ccc(NC(=O)c2cc(Cl)ccc2OC)cc1	32.8% (active)
N#Cc1c(N)nc2c3c(sc(=N)c2c1N)NC(=O)CC3c1ccccc1Cl (stereo unspecified)	35% (active)
O=S(=O)(c1ccc(Br)cc1)c1nc(-c2ccccc2)oc1NCc1cccnc1	5.25%
COc1ccccc1N1CCN(CC(=O)Nc2ccnn2C2CCCC2)CC1	-5.83%
Cc1nonc1NC(=O)CSc1nc2ccccc2cc1C#N	39.8% (active)
COC(=O)c1cccc(Cn2ccc3ccc(-c4ccc5ccn(C(=O)c6ccccc6C)c5c4)cc32)c1	89.9% (active)
